Assay results reported in PubChem BioAssay AID2156 (Johns Hopkins Ion Channel Center, 2009).
Screen size: about 310,000 compounds; about 3,400 (1.1%) were called active. Many of the other results were omitted from the sample, so actives are more common in it than they were. A number with no mark means an inactive call.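 The calls were made as follows: active = fluorescence ratio B-score at most minus 3 library SDs, with starting brightness B-score within 2 library SDs (cut at about -5.5 in these data); inactive = the rest, inconclusive results apart.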

target: Potassium voltage-gated channel subfamily KQT member 2 (Rattus norvegicus) (UniProt O88943); assay: rat KCNQ2 potassium channel inhibitors, primary screen, cell-based, CHO-K1, FluxOR thallium flux, B-score (AID 2156); conditions: 20 min, at 10 µM; hits give low values
Sequence (O88943 whole entry, looked up): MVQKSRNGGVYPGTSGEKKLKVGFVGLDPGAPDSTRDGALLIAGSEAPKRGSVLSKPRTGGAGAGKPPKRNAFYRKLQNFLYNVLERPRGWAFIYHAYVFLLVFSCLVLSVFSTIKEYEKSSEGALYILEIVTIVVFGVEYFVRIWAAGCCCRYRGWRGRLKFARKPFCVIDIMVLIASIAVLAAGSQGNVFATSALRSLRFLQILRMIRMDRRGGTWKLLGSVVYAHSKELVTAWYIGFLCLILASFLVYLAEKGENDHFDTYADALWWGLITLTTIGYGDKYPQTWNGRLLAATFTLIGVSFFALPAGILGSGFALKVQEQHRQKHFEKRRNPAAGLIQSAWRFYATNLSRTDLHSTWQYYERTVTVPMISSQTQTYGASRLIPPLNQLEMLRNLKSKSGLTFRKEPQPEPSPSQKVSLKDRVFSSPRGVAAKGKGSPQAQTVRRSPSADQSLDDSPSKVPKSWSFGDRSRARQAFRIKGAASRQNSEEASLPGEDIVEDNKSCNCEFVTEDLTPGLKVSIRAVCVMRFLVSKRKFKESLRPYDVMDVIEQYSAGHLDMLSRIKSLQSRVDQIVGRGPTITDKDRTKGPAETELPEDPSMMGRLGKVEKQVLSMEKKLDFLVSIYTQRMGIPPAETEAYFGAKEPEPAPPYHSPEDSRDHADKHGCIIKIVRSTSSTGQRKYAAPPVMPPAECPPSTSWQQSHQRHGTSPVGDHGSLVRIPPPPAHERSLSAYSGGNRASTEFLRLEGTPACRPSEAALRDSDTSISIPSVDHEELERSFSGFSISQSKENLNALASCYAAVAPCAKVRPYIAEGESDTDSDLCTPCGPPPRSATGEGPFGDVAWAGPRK

Compound | B-score
COC(=O)CNC(=O)c1cc(-c2ccncc2)nc2ccccc12 | -0.09
CNS(=O)(=O)c1cccc(C(=O)NC2CCCc3ccccc32)c1 (stereo not drawn) | -2.62
COCCn1c(SC(C)C(=O)NC2CC2)nnc1-c1cccc(C)c1 (stereo not drawn) | inactive
COc1ccc(C(CNC(=O)c2cccc(S(=O)(=O)Nc3ccccc3Cl)c2)N2CCOCC2)cc1 (stereo not drawn) | inactive
O=S(=O)(Nc1cccc(-c2ccc(N3CCOCC3)nn2)c1)c1ccc(Cl)c(Cl)c1 | inactive
C=CCOc1ccc(/C=C/C(=O)OC(C)C(=O)Nc2ccc(NC(C)=O)cc2)cc1 (stereo not drawn) | inactive
N#Cc1c(NC(=O)CCCN2C(=O)c3ccccc3C2=O)oc(-c2ccccc2)c1-c1ccccc1 | -1.14
COc1ccc(OC)c(NC(=O)CN(Cc2ccc(Cl)cc2)S(C)(=O)=O)c1 | -0.01
Cc1ccc(S(=O)(=O)N(C)C)cc1NC(=O)COC(=O)/C=C/c1cccs1 | inactive
Cc1ccc(C(=O)C(C)OC(=O)Cc2n[nH]c(=O)c3ccccc23)cc1C (stereo not drawn) | inactive
Clc1ccc(CSc2nnc(/C=C/c3ccccc3)o2)c(Cl)c1 | -5.38
CCCc1nc(SCC(=O)Nc2ccc(S(=O)(=O)N(C)C)cc2)c2ccccc2n1 | inactive
O=C(Nc1ccccc1Cl)Nn1cnnc1 | inactive
CCc1ccc(C(=O)NC(=S)Nc2ccccc2N2CCOCC2)cc1 | -5.43
CCN1C(=O)[C@H]2[C@@H](c3ccc(C)cc3)N3C(=O)N(c4cccc(Br)c4)C(=O)[C@@]3(CC)[C@H]2C1=O | -0.8
O=C(c1cc(-c2ccc(Cl)s2)nc2ccccc12)N1CCOCC1 | -6 (active)
Nc1ccccc1SC(C[N+](=O)[O-])c1ccccc1 (stereo not drawn) | -7.63 (active)
O=C(c1ccc(F)c(S(=O)(=O)N2CCOCC2)c1)N(CCc1ccccc1)Cc1ccccc1 | -2.85
COc1ccc(C(=O)c2c3ccc([N+](=O)[O-])cc3[n+]([O-])n2CCCN)cc1 | -0.22
COc1ccc(-c2cc(C(=O)Nc3ccccc3O)c3ccccc3n2)cc1 | -1.2
CC(=O)Nc1cccc(C(=O)OCC(=O)NCc2cc(C)c(O)c(C)c2)c1 | inactive

Compound | B-score
C=CCOc1ccc(/C=C/C(=O)OCC(=O)NCC2CCCO2)cc1 (stereo not drawn) | inactive
Cc1cc(NC(=O)C(C)SCC(=O)Nc2ccccc2N2CCCCC2)no1 (stereo not drawn) | inactive
Cc1ccc(NC(=O)NC(=O)N(C2CCCCC2)S(=O)(=O)c2ccccc2)cc1 | -1.57
Cc1ccc2nc(NC(=O)CSc3nc(=O)n(CCCN(C)C)c4c3CCC4)sc2c1 | inactive
CCc1ccc2ncc(C(=O)c3ccccc3)c(N3CCOCC3)c2c1 | -9.81 (active)
O=C1c2cccc(OCC(=O)N3N=C(c4cccs4)CC3c3ccc(F)cc3)c2CCN1Cc1ccccc1 (stereo not drawn) | -5.75 (active)
CC(C)Nc1nnc(SCC(=O)/C=C2\N(C)c3ccccc3C2(C)C)s1 | inactive
Cc1ccc(Cl)c(OCC(=O)N(C)CC(=O)Nc2ccc(N3CCOCC3)cc2)c1 | inactive
O=C(Nc1cccc(F)c1)NC1CCCc2ccccc21 (stereo not drawn) | -5.61 (active)
CCOC(=O)CSC1=C(C#N)C(c2ccco2)C(C(=O)OCc2ccccc2)=C(C)N1 (stereo not drawn) | -2.55
COc1cc(C(=O)Nc2oc(-c3ccccc3)c(-c3ccccc3)c2C#N)cc(OC)c1OC | -6.31 (active)
Cc1ccc(C2=N/C(=C\c3ccc(OS(=O)(=O)c4ccc(C)cc4)cc3)C(=O)O2)cc1 | -7.24 (active)
Cc1ccc(N2CC(C(=O)N3CCC4(CC3)CC(=O)c3ccccc3O4)CC2=O)cc1C (stereo not drawn) | inactive
O=C(NCc1ccccc1Cl)C1CCCN1S(=O)(=O)c1ccc(F)cc1 (stereo not drawn) | -6.35 (active)
O=C(c1cccc(F)c1)N1CCN(c2ccc([N+](=O)[O-])c(N3CCCCC3)c2)CC1 | -0.07
CCOC(=O)N1CCN(C(=O)c2nn(-c3ccc(C)cc3)c(=O)c3c2c2ccccc2n3C)CC1 | inactive
CCOc1ccc(CN(Cc2ccco2)S(=O)(=O)c2ccc(-n3cnnn3)c(OC)c2)cc1 | inactive
COc1ccccc1CNC(=O)COn1nnc2ccc(S(=O)(=O)N3CCOCC3)cc21 | inactive
Cc1ccc(Cc2nnc(SCC(=O)Nc3ccccc3C)[nH]c2=O)cc1 | inactive
CC(C)N(C(=O)c1ccc(-c2ccccc2F)cc1)C(C)C | -1.82
O=C(NCCCO)c1cc2c([nH]c3ccccc32)c(-c2ccc(F)cc2)n1 | inactive

Compound | B-score
Cc1ccc(S(=O)(=O)N(C)C)cc1NC(=O)COC(=O)c1c(C)noc1C | -0.34
COc1cc(N)c(Cl)cc1C(=O)OCC(=O)c1ccc2c(c1)NC(=O)CO2 | inactive
O=C(Nc1ccccc1[N+](=O)[O-])C1C(c2ccccc2)=C1c1ccccc1 | -5.88 (active)
COc1ccc(N2CCN(S(=O)(=O)c3cc4c5c(c3)C(C)C(=O)N5CCC4)CC2)cc1 (stereo not drawn) | inactive
CCN(C(=O)CSc1nnnn1-c1ccccc1OC)C1CCS(=O)(=O)C1 (stereo not drawn) | -0.06
Fc1ccccc1C(c1nnnn1Cc1ccc2c(c1)OCO2)N1CCN(Cc2ccccc2)CC1 (stereo not drawn) | -1.43
O=C(OCC(=O)N1CCCC1=O)c1cc(S(=O)(=O)N2CCOCC2)ccc1Cl | -0.84
Cc1cc(Cl)c2oc(C(=O)N(C)C(C)c3ccccn3)c(C)c2c1 (stereo not drawn) | -5.81 (active)
Cc1c(CN2CC[C@@H](N3CCN(c4ccccn4)CC3)[C@H](O)C2)[nH]c2ccc(F)cc12 | -0.01
CC(C)N(Cc1nnc(-c2ccc(Cl)cc2)o1)C(=O)C1=COCCO1 | -1.82
CN(C)CCCN1C(=O)CSC1c1ccc([N+](=O)[O-])cc1 (stereo not drawn) | -0.19
CN(c1ccc(OCC(=O)O)cc1)S(=O)(=O)c1ccc2ccccc2c1 | -1.18
Cc1ccc(C(=O)CN2C(=O)NC3(CCc4ccccc43)C2=O)c(C)c1 (stereo not drawn) | -1.41
O=C(NCC(c1ccco1)N1CCc2ccccc2C1)c1ccccc1Cl (stereo not drawn) | -1.22
O=C(NCc1ccccc1)C(c1ccco1)N(C(=O)c1csnn1)c1ccccc1F (stereo not drawn) | -6.27 (active)
O=C(CN1CCN(c2ccc(O)cc2)CC1)NC1CCCc2ccccc21 (stereo not drawn) | -0.25
COC(=O)c1ccc(N2CCOCC2)c(NC(=O)c2ccc3c(c2)OCCO3)c1 | inactive
NC(=O)c1ccsc1NC(=O)COC(=O)Cc1n[nH]c(=O)c2ccccc12 | -1.74
Clc1ccccc1SCc1nc2ccccc2[nH]1 | -5.77 (active)
Cc1ccc(C)c(OCCC(=O)OCC(=O)NC(=O)NCc2ccccc2)c1 | inactive
Cc1ccccc1OCc1nnc(SCC(=O)N2c3ccccc3Sc3ccc(Cl)cc32)o1 | -7.73 (active)
